Bioassay records from PubChem BioAssay.
ssDAF-12 act: S. stercoralis DAF-12 nuclear receptor activators, primary screen, cell-based, luminescence, HEK293, GRIP1 co-expression, lit1-tk-luc | HEK293 ssDAF-12/GRIP1 lit1-tk-luc reporter; % of 3 µM dafachronic acid response | 370,000 tested, 1% active | activation, % at 6.8 µM | AID 652126, 2013 | Nuclear hormone receptor DAF-12 (Strongyloides stercoralis);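 active = activation above the mean over all tested compounds plus 3 SD, cut at about 0.9% in these data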
hcDAF12 agonist: H. contortus DAF-12 nuclear receptor activators, primary screen, cell-based, luminescence, HEK293, lit1-tk-luc reporter | 370,000 tested, 1.4% active | activation, % at 6.8 µM | HEK293 hcDAF-12 lit1-tk-luc reporter; 0% DMSO, 100% Δ7-dafachronic acid;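 active = activation above the mean of all tested compounds plus 3 SD, cut at about 5.5% in these data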
DAX1 inh-1: DAX1 (NR0B1) inhibitors, primary screen, cell-based, HEK293, Gal4-DAX1, luciferase luminescence | Nuclear receptor subfamily 0 group B member 1 (Homo sapiens), P51843 | HEK293 Gal4-DAX1 luciferase reporter | inhibition, % at 6.75 µM | 340,000 tested, 0.99% active;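 active = inhibition above the mean over all tested compounds plus 3 SD, cut at about 4.2% in these data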;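 note: inhibition shows as a rise in luminescence from relieved DAX1 repression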
Target sequence (P51843 207-470 limits assumed): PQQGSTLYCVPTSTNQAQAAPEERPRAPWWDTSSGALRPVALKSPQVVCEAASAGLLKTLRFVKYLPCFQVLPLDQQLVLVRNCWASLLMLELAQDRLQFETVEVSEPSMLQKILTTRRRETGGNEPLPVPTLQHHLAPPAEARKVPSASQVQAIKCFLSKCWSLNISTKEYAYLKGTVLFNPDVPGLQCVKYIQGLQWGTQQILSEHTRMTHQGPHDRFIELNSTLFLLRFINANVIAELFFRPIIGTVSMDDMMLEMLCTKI
hgDAF-12 ag: H. glycines DAF-12 receptor agonists, primary screen, cell-based, luminescence, HEK293, GAL4 fusion, UAS-luciferase | HEK293 GAL4-hgDAF12 UAS-luciferase reporter, agonist luminescence; normalized to butyrate control | Nuclear hormone receptor DAF-12 (Heterodera glycines), GAL4 fusion | activation, % at 6.8 µM | 370,000 tested, 1.8% active;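 active = activation above a cutoff set at the mean of all screened compounds plus 3 SD, cut at about 10% in these data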
DAX1 inh-2: DAX1 (NR0B1) inhibitors on StAR promoter, primary screen, cell-based, luminescence, SF-1 (NR5A1), full-length DAX-1. HEK293T StAR-luciferase reporter, SF-1/DAX-1 repression relief. inhibition, % at 6.8 µM. 370,000 tested, 1.1% active;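 active = inhibition above the mean over all tested compounds plus 3 SD, cut at about 3.6% in these data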;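 note: higher inhibition means more luminescence from relief of DAX-1 repression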
Large screens that a line does not name were inactive. In the library only some 4.1% were active in any assay of this set; here they are far more common.

COc1ccc(C(=O)OCCc2ccc(O)cc2)cc1	hgDAF-12 ag 11.9
CCN(CCn1cccn1)C(=O)CCc1nnc(C2(c3ccc(Cl)cc3)CCC2)o1	hgDAF-12 ag 12
O=[N+]([O-])c1cccc(/C=N/N2CCN(Cc3ccccc3)CC2)c1	none
O=S1(=O)c2ccc(N3CCN(Cc4ccccc4F)CC3)cc2Oc2ccccc2CN1Cc1cn(Cc2cccc(C(F)(F)F)c2)nn1	none (no result: DAX1 inh-1)
COc1nc(-c2ccc(C)cc2)ccc1-c1noc(-c2ccco2)n1	none
CCOc1ccc(-n2c(=O)[nH]c3sc4c(c3c2=O)CCCC4)cc1	DAX1 inh-1 7.8
O=C(CSc1nnc(COc2ccc(Cl)cc2)n1Cc1ccco1)Nc1ccc2c(c1)OCO2	none (no result: DAX1 inh-1)
C[C@@H]1CN([C@@H](C)CO)C(=O)CCCn2cc(nn2)CO[C@H]1CN(C)C(=O)Nc1cccc(F)c1	none (no result: DAX1 inh-1)
COc1ccc(C)cc1S(=O)(=O)N(C)CC(=O)N1CCCC1	DAX1 inh-1 4.8
Nc1ccc(C(=O)OCCc2ccccc2)cc1	DAX1 inh-1 5.1, hgDAF-12 ag 12.8
CC(C)(C)C(=O)OC12CCCN(C1)/C(=C/c1ccccc1)C2 (stereo unspecified)	none (no result: DAX1 inh-1)
CC(C)(C)c1ccc(S(=O)(=O)NNC(=O)c2cc3ccccc3[nH]2)cc1	hcDAF12 agonist 6.5
C(=N\Nc1nc(-c2ccccc2)cs1)/c1ccncc1	none
O=C(Nc1ccccc1)Nc1scc2c1c(=O)oc1ccccc12	none (no result: DAX1 inh-1)
C(#Cc1ccccc1)Cn1nnc2ccccc21	none
COc1ccc(S(=O)(=O)CCC(=O)NC2CCCCC2)cc1	none
CC(=O)c1cccc(NC(=O)Nc2nc(C)cc(C)n2)c1	DAX1 inh-1 4.7
COc1cc(Cl)ccc1OCc1cc(C(=O)N(C)C2CCOC2)no1 (stereo unspecified)	none
Cc1cnc(-c2nc3ccccc3n2C(C(=O)NC(C)(C)C)c2ccncc2)cn1 (stereo unspecified)	hgDAF-12 ag 11.0 (no result: DAX1 inh-1)
CCN(C)C1CN(Cc2cn(CCCC(=O)OC)nn2)S(=O)(=O)C1 (stereo unspecified)	none (no result: DAX1 inh-1)
O=C(Cc1nnc(NC(=O)Nc2ccc(F)cc2)s1)Nc1ccccc1	ssDAF-12 act 1.1
CC(=O)N1CCN(c2ccccc2NC(=O)COc2ccc(Br)cc2)CC1	none
CCSc1ccc(/C(N)=N/OC(=O)c2cccs2)cn1	DAX1 inh-2 3.9
CN1C(=O)c2cc(NC(=O)Nc3ccc(F)c(F)c3)ccc2OC[C@H]2O[C@@H](CC(=O)O)CC[C@H]21	none (no result: DAX1 inh-1)
O=C(NCCN1CCCC1)c1ccc2c(c1)N(Cc1cccc(Cl)c1)C(=O)c1ccccc1S2(=O)=O	hcDAF12 agonist 6.2
CCC1(c2ccccc2)SC(N)=NC1=O (stereo unspecified)	DAX1 inh-1 6.6
COc1cccc(NC(=O)Nc2nc(SC(C)(C)C)ns2)c1	none
Cc1cccc(C2c3[nH]c4ccccc4c3CCN2C(=O)Cc2n[nH]c(C)n2)n1 (stereo unspecified)	ssDAF-12 act 1.5
CC1(C)CC(=O)C(C2C3=C(CC(C)(C)CC3=O)Oc3c(Br)cc(Br)cc32)=C(O)C1 (stereo unspecified)	hgDAF-12 ag 11
Cc1ccc(NC(=O)c2cc(C)nc3ccccc23)cc1	none
CN(C)c1ccc(Cl)cc1N	DAX1 inh-1 5.3
C=CCn1c(SCC(C)=O)nc2scc(-c3ccc(C)o3)c2c1=O	DAX1 inh-1 4.7
O=C(CN1C(=O)NC2(CCCCC2)C1=O)NCc1ccc2c(c1)OCO2	DAX1 inh-1 7.2
O=C(Nc1ccc(F)cc1F)C1CCN(c2ncnc3c2sc2cccc(F)c23)CC1	none
Cc1cccc(C)c1NC(=O)C(c1ccccc1)N1CCN(C)CC1 (stereo unspecified)	DAX1 inh-2 4.4 (no result: DAX1 inh-1)
Cc1cc(C)cc(NC(=O)CSc2nnc(CN3CCOCC3)n2C)c1	DAX1 inh-1 4.4
C=CCN(CC#CCN(C)C(=O)c1cccn1C(=O)OC(C)(C)C)Cc1ccc(OC)cc1OC	none (no result: DAX1 inh-1)
Cc1cc(NC(=O)c2c(F)cccc2Cl)n(-c2nc3ccccc3[nH]2)n1	none
CC(C)c1cc(C(N)=O)c(NC(=O)c2cccc(COc3ccc(Cl)cc3)c2)s1	hgDAF-12 ag 13.1
COc1ccccc1CN(C)C[C@@H]1OCc2cnnn2CCCC(=O)N([C@H](C)CO)C[C@H]1C	DAX1 inh-1 4.2
O=c1c2ccccc2sn1-c1ccc(S(=O)(=O)N2CCCC2)cc1	none
O=C(c1cccs1)N(C(=O)c1cccs1)c1ccc(Br)cn1	none
c1ccc(COc2ccc(-c3cc4nc(NCCN5CCOCC5)ccn4n3)cc2)cc1	none (no result: DAX1 inh-1)
CC(=O)N1CCc2c1cccc2S(=O)(=O)NC(CC(C)C)C(=O)Nc1ccccc1C (stereo unspecified)	none (no result: DAX1 inh-1)
O=C(C1CCC1)N1CCc2cc(S(=O)(=O)N3CCCC3)ccc21	none (no result: DAX1 inh-1)
O=C(NCc1ccncc1)[C@@H]1CCCN1C(=O)[C@@H]1CCCN1C(=O)c1cccc2ccccc12	none (no result: DAX1 inh-1)
Cc1ccc(Nc2nc(CSc3nnnn3C)cs2)cc1	hgDAF-12 ag 11
NC(=O)c1ncn([C@@H]2O[C@H](C(=O)N3CCN(Cc4ccccn4)CC3)[C@@H](O)[C@H]2O)n1	none (no result: DAX1 inh-1)
Clc1ccc([C@H]2OC[C@@]3(CNC4CCCCC4)CS[C@H](c4ccc(Cl)cc4)N23)cc1	none (no result: DAX1 inh-1)
CC(=O)c1cccc(OCc2cc(C(=O)N(C)CCc3cnn(C)c3)no2)c1	none
CCCOC(=O)c1ccc(NC(=O)CC(C)(C)C)cc1	hgDAF-12 ag 12.5, DAX1 inh-2 3.8
COc1cccc(CN2CCNC(=O)C2CC(=O)N(C)CCC2CCOCC2)c1OC (stereo unspecified)	DAX1 inh-1 6.1
CNC(=O)c1ccc(-c2cc3onc(-c4ccccc4)c3c(=O)n2C)cc1	none
NC(=O)c1cc2ccccc2o/c1=N/NC(=O)c1cccs1	none
Cc1ccc(NC(=O)O/N=C/c2ccc(N(C)C)cc2)cc1	hgDAF-12 ag 13.2
COc1ccc(-c2ccc3c(n2)CCCN3Cc2ccccc2C(F)(F)F)cc1	DAX1 inh-2 4.2 (no result: DAX1 inh-1)
CCn1c(SCC(=O)Nc2ccc(C)cc2)nc(O)cc1=O	DAX1 inh-1 4.5
COc1ccc(-c2nc(NC(=O)Cn3c(=O)oc4ccccc43)sc2C)cc1	DAX1 inh-1 4.7
Cc1ccccc1Cn1cc(CN2[C@H](CC(C)C)COc3cc(Br)ccc3S2(=O)=O)nn1	none (no result: DAX1 inh-1)
CCc1noc2cc(-c3ccccc3)n(C)c(=O)c12	hgDAF-12 ag 13.2 (no result: DAX1 inh-1)
CC(On1nnc2ccc(S(=O)(=O)N3CCOCC3)cc21)C(=O)Nc1ccccc1F (stereo unspecified)	DAX1 inh-1 5.0
Cc1[nH]c2ccccc2c1CC(=O)Nc1ccc(Nc2cccnc2)c(Br)c1	none (no result: DAX1 inh-1)
Cc1cccc(NC(=S)NNC(=O)c2cc3c(s2)CCC(C)C3)c1C (stereo unspecified)	ssDAF-12 act 20
